ANO1 activ = mouse TMEM16A channel activation, primary screen; Q8BHY3; HEK293 TMEM16A/YFP-H148Q/I152L, iodide quench fluorescence; stronger effect = lower value; B-score at 10 µM; actives 0.3% (n = 340,000);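 active means fluorescence-ratio B-score plate-corrected deviation score at least 3 library SD below zero, with starting fluorescence score within 5 deviations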;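 further: channel opened by trigger with iodide after compound preincubation; score built on the fluorescence ratio of max minus min over baseline; more negative score means more quench and so TMEM16A activation or potentiation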
MPTP block = inhibitors of mitochondrial permeability transition pore; AID 602449; actives 1.4% (n = 360,000); inhibition, % at 10 µM; isolated mouse mitochondria, Ca2+ swelling absorbance, 30 min;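 active means inhibition of 50% or more, scaled per plate between neutral and stimulator controls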;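 further: 0% = DMSO wells given calcium and 100% = 1 mM EGTA wells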
TMEM16A inh = blocks the mouse calcium-activated chloride channel TMEM16A. AID 588511. HEK293 TMEM16A/YFP iodide influx fluorescence, ionomycin. Q8BHY3. normalized B-score (activity score, 25-100; higher = stronger inhibition) at 10 µM. actives 1.2% (n = 310,000);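 active means ratio plate-corrected score three or more library SD toward inhibition, starting fluorescence score within five deviations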;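 further: score derived from kinetic fluorescence span divided by baseline fluorescence per well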
NR3A LBD binder = NR3A (human) ligand-binding domain modulation; AID 1259313; Tm shift relative to glycine control, % at 25 µM; actives 2.5% (n = 340,000); NR3A LBD differential scanning fluorimetry, Tm shift; 0% = protein alone, 100% = glycine-bound protein;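 active means melting temperature shift of at least 10% of the positive control shift, at one fixed dose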
CRFR2-BP antag = antagonists of CRF-binding protein/CRF-R2 receptor complex | actives 0.59% (n = 350,000) | inhibition, % at 11.8 µM | AID 588475 | HEK293 CRF-R2/CRF-BP, CRF-induced calcium fluorescence;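 active means inhibition of the ligand-induced calcium signal above about 50% at the single tested concentration, limit read from the data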
CRFBP-R2 agonist = CRF-BP/CRF-R2 complex agonism | HEK293 CRF-R2/CRF-BP, calcium dye fluorescence (FLIPR); percent of saturating CRF peptide response | activation, % at 13.2 µM | actives 0.46% (n = 350,000) | AID 588473;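 active means activation of at least 50%, plus an integration ratio under a set limit after plate pattern correction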;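 further: plate controls were neutral control wells without compound for no effect and CRF at EC100 for full effect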
TMEM16A reconf = TMEM16A (mouse) chloride channel inhibition, re-confirmation. shares compounds with TMEM16A inh. HEK293 TMEM16A/YFP-H148Q, iodide quench fluorescence; ionomycin added to raise cell calcium. inhibition, % at 10 µM. actives 39% (n = 2,300). AID 652189;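 active means mean duplicate percent inhibition, scaled so buffer wells are 0 and the reference blocker 100, over three buffer SD above buffer mean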
TMEM16A Ca cntr = counter-screen for TMEM16A inhibitors: effect on calcium mobilization. shares compounds with TMEM16A inh. TMEM16A/YFP HEK293, Fluo4 calcium mobilization. calcium response (% of ionomycin), % at 10 µM. actives 2% (n = 2,300). AID 652231;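 active means duplicate-averaged calcium signal over 20% of the ionomycin maximum, relative to buffer baseline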;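 further: each well's signal is peak minus trough fluorescence divided by its pre-addition baseline; 0% = buffer wells and 100% = ionomycin wells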
Parental YFP cnt = parental YFP-HEK293 iodide quench counter-screen activity; ionomycin; 2,300 tested, under 10 active; YFP ratio F(max-min)/F0 at 10 µM; shares compounds with TMEM16A inh;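 active means yellow fluorescent protein signal ratio exceeding the buffer control mean by over 5 SD of those controls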;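 further: ratio is mean of duplicate wells from kinetic YFP trace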
ClC-1 rat inh = selectivity of TMEM16A inhibitors: inhibition of rat ClC-1 chloride channel; ratio percent, % at 10 µM; shares compounds with TMEM16A inh; 2,300 tested, under 10 active; CHO ClC-1-YFP, iodide influx fluorescence quench; iodide control reads 0, buffer control 100;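 active means duplicate-mean ratio percent above the mean of iodide-only control wells, which defines zero, plus 5 of their SD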;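 further: higher percent means stronger block of ClC-1 iodide influx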
Target sequence (P35524 whole entry, looked up): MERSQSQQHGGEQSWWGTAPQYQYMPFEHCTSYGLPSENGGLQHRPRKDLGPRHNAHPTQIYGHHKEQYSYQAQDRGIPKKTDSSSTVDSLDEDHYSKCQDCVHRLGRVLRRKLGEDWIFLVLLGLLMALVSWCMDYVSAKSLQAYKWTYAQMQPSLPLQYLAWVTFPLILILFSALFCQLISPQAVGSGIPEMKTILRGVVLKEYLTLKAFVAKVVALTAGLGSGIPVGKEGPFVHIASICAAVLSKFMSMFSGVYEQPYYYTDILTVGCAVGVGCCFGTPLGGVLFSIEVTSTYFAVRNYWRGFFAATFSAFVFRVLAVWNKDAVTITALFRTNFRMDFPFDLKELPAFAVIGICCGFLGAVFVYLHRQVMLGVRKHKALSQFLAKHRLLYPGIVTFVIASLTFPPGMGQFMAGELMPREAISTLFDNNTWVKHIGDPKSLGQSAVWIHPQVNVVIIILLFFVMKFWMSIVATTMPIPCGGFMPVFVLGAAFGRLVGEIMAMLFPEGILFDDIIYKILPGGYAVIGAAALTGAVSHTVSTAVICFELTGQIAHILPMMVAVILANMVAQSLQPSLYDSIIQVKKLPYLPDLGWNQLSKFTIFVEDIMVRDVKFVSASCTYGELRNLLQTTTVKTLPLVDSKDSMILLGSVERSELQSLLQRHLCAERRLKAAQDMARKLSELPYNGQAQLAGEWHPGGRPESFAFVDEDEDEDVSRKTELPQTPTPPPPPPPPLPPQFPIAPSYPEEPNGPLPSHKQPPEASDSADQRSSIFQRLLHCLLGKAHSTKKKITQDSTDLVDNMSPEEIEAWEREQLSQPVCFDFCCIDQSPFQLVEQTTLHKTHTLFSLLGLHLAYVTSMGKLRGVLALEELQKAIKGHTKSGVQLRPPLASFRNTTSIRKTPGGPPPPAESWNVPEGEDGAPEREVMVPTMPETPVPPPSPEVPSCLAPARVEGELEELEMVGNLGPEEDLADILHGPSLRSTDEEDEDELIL
MPTP counter = mitochondrial membrane potential, counter-screen | shares compounds with MPTP block | isolated mitochondria, Rhodamine 123 fluorescence | inhibition, % at 10 µM | actives 78% (n = 5,000); in the data active means inhibition above about 22%;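 further: 0% = DMSO vehicle and 100% = positive control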
Active calls of the source: *. Compounds with a hit are over-represented: about 5.1% of the library has one in this group of screens.

`O=S(=O)(c1ccc2c(c1)CCN2)N1CCOCC1` gave ANO1 activ inactive, MPTP block -0.2, NR3A LBD binder -0.4, CRFR2-BP antag 0.6 and CRFBP-R2 agonist -0.4.
CC(C)NC(=O)N1Cc2cc(C(=O)NC3CCC3)nc(-c3cccc(-c4cncnc4)c3)c2[C@H]1CCO was read as MPTP block -1.0.
For Cc1cc(C)c(S(=O)(=O)NCc2ccncc2)c(C)c1 the results were ANO1 activ inactive, MPTP block 86.7*, TMEM16A inh 100*, NR3A LBD binder -0.7, CRFR2-BP antag -25.9, CRFBP-R2 agonist -0.3, TMEM16A reconf 30.0%*, TMEM16A Ca cntr inactive, Parental YFP cnt -0.861, ClC-1 rat inh -16.0 and MPTP counter 71.5*.
`Cc1ccc(-c2csc(NC(=O)CSc3nc(C)cs3)n2)cc1` gave ANO1 activ inactive, MPTP block 69.5*, TMEM16A inh 25*, NR3A LBD binder -8.3, CRFR2-BP antag 22.3, CRFBP-R2 agonist 2.3, TMEM16A reconf inactive, TMEM16A Ca cntr inactive, Parental YFP cnt -0.428, ClC-1 rat inh 13.5 and MPTP counter 56.2*.
Screening Cc1ccc(NC(=S)NNC(=O)c2ccc(N3CCOCC3)c([N+](=O)[O-])c2)cc1Cl returned ANO1 activ inactive, MPTP block 88.0*, TMEM16A inh 25*, NR3A LBD binder 19.4*, CRFR2-BP antag -22.1, CRFBP-R2 agonist -0.6, TMEM16A reconf 26.0%*, TMEM16A Ca cntr inactive, Parental YFP cnt -1.14, ClC-1 rat inh -6.5 and MPTP counter 55.9*.
`O=C(Nc1cccc(S(=O)(=O)N2CCCCC2)c1)c1ccccc1NS(=O)(=O)c1ccc(F)cc1` gave ANO1 activ inactive, MPTP block 96.1*, TMEM16A inh 100*, NR3A LBD binder 17.7*, CRFR2-BP antag 85.0*, CRFBP-R2 agonist 63.7*, TMEM16A reconf 39.5%*, TMEM16A Ca cntr inactive, Parental YFP cnt -1, ClC-1 rat inh -11.5 and MPTP counter 81.0*.
For O=C(NNC1=C(C(=O)C(F)(F)F)CCC1)c1ccc(Cl)cc1 the results were ANO1 activ inactive, MPTP block 91.9*, TMEM16A inh 25*, NR3A LBD binder -26.6, CRFR2-BP antag 37.6, CRFBP-R2 agonist 11.1, TMEM16A reconf 23.5%*, TMEM16A Ca cntr inactive, Parental YFP cnt -0.875, ClC-1 rat inh -12.5 and MPTP counter 76.9*.
For O=C(NCc1ccccc1C(F)(F)F)C1CC(O)CN1C(=O)Nc1ccccc1 (stereo unspecified) the results were ANO1 activ inactive, MPTP block 0.4, TMEM16A inh inactive, NR3A LBD binder 0.4, CRFR2-BP antag 3.6, CRFBP-R2 agonist -0.6, TMEM16A reconf inactive, TMEM16A Ca cntr inactive, Parental YFP cnt -0.847 and ClC-1 rat inh -8.5.
COC(=O)C1=CO[C@@H](O[C@@H]2O[C@H](CO)[C@@H](O)[C@H](O)[C@H]2O)C2C(CO)=CCC12 (stereo partly specified) was read as ANO1 activ inactive, MPTP block 0.8, NR3A LBD binder -1.9, CRFR2-BP antag -1.2 and CRFBP-R2 agonist 3.7.
For COC(=O)[C@]12CCCCC=C1N(Cc1ccccc1)C(=O)[C@H](CC(=O)NCc1ccc(OC)c(OC)c1)C2 the results were MPTP block 0.5.
For O=C(O)CCCCCn1c(SCC(=O)c2ccc(O)c(O)c2)nc2ccsc2c1=O the results were ANO1 activ inactive, MPTP block 0.9, TMEM16A inh inactive, NR3A LBD binder 1.5, CRFR2-BP antag -14.4 and CRFBP-R2 agonist -2.1.
`OC(c1ccc(Cl)c(F)c1)c1ncc(-c2ccc(F)cc2)[nH]1` (stereo unspecified) gave MPTP block 6.7.
Cc1ccc(NC(=O)CSc2ncnc3ccccc23)cc1S(=O)(=O)N1CCCCC1 was read as ANO1 activ inactive, MPTP block 78.7*, TMEM16A inh 25*, NR3A LBD binder -11.2, CRFR2-BP antag -5.7, CRFBP-R2 agonist -0.2, TMEM16A reconf 16.5%*, TMEM16A Ca cntr inactive, Parental YFP cnt -1.04, ClC-1 rat inh -23.5 and MPTP counter 71.3*.
`FC(F)(F)c1cnc(N2CCCN(C(=S)Nc3ccccc3)CC2)c(Cl)c1` gave ANO1 activ inactive, MPTP block 70.0*, TMEM16A inh 100*, NR3A LBD binder 1.1, CRFR2-BP antag -23.0, CRFBP-R2 agonist 4.8, TMEM16A reconf 33.0%*, TMEM16A Ca cntr inactive, Parental YFP cnt -0.853, ClC-1 rat inh -8.0 and MPTP counter 50.5*.
For CCN(CC)c1ncnc2c1ncn2[C@H]1CN(Cc2ccc(F)cc2)C[C@@H](CO)O1 the results were MPTP block -1.1.
Cc1c(CN(C)C(=O)c2sc3cc(Cl)ccc3c2Cl)cnn1C was read as ANO1 activ inactive, MPTP block 83.6*, TMEM16A inh 100*, NR3A LBD binder -2.9, CRFR2-BP antag 3.1, CRFBP-R2 agonist -0.8, TMEM16A reconf 33.5%*, TMEM16A Ca cntr inactive, Parental YFP cnt -1.02, ClC-1 rat inh -14.5 and MPTP counter 80.4*.
For CCOC(=O)c1c(-c2ccccc2)csc1NC(=O)CSc1nc(N)cc(N)n1 the results were ANO1 activ inactive, MPTP block 80.0*, TMEM16A inh 25*, NR3A LBD binder -0.2, CRFR2-BP antag 9.6, CRFBP-R2 agonist 1.5, TMEM16A reconf 30.5%*, TMEM16A Ca cntr inactive, Parental YFP cnt -0.846, ClC-1 rat inh -5.0 and MPTP counter 42.7*.
